Bioassay records deposited in PubChem BioAssay by Sanford-Burnham Center for Chemical Genomics.
Shown are actives, neighbours in structure and some others; about 31% of the full set was active somewhere.
CYP2C9 act: activators of human CYP2C9 | recombinant CYP2C9, luciferin-H conversion, luminescence; active compounds read high; factor 1 = untreated enzyme, 0 = blocked | activation factor at 5 µM | actives 1.4% (n = 96,000) | P11712;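 active means activation factor of 2 or more for CYP2C9 at a 5 µM dose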;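 further: 0 = sulfaphenazole-blocked wells and 1 = vehicle-only wells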
Target sequence (P11712 whole entry, looked up): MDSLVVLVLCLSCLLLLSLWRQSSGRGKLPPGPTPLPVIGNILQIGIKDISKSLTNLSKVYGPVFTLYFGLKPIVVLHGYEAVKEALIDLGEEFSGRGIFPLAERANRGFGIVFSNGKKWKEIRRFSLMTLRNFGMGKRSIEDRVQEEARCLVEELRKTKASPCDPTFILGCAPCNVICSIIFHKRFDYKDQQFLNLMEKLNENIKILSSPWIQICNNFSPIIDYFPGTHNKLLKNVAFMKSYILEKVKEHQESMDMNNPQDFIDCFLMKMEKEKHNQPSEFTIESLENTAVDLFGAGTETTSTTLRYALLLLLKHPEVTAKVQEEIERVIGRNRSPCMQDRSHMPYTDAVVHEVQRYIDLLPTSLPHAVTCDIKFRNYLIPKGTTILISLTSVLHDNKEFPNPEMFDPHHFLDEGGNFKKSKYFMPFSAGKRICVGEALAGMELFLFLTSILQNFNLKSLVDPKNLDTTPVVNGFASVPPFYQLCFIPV
CYP2C19 inhib: inhibitors of human CYP2C19 | actives 21% (n = 96,000) | P33261 | CYP2C19 Supersomes, luciferin-H EGE luminescence, 30 min | inhibition, % at 5 µM;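 active means CYP2C19 inhibition above a set limit at 5 µM in the primary screen, cut at about 50% in these data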;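 further: plate controls were negative control wells for no effect and 2.5 mM tranylcypromine positive control for full effect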
CYP2C9 inhib: inhibitors of human CYP2C9; inhibition, % at 5 µM; AID 777; actives 20% (n = 96,000); CYP2C9 Supersomes, luciferin-H conversion, luminescence; P11712;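 active means blocking of liver enzyme CYP2C9 beyond about 50% at 5 µM, limit read from the data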
CYP2C19 activ: increases human CYP2C19 enzyme activity | P33261 | recombinant CYP2C19, luciferin-H EGE luminescence; active compounds read high; 0 = fully inhibited enzyme, 1 = untreated enzyme | activation factor at 5 µM | 96,000 tested, under 10 active;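 active means activation factor of at least 2 at 5 µM in the primary screen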;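 further: 0 = wells with 2.5 mM tranylcypromine and 1 = vehicle-only wells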
The depositor's hits bear a star.

SMILES | CYP2C9 act | CYP2C19 inhib | CYP2C9 inhib | CYP2C19 activ
COc1cccc(OCC(=O)Nc2ccc(OC)c(OC)c2)c1 | 0.9 | 51* | 13 | 0.5
COc1ccc(C(=O)NC2CCCCCC2)cc1S(=O)(=O)Nc1ccc(Br)cc1 | 0.9 | -13 | 13 | 1.1
COc1ccc(C(=O)NC(=S)NCc2ccco2)cc1OC | 0.3 | 54* | 70* | 0.5
CC(=O)Nc1ccc(-c2nn[nH]n2)cc1Cl | 0.9 | 4 | 13 | 1
Oc1ccc(C(=S)N2CCCCC2)cc1Cl | 2* | 85* | -102 | 0.2
COC(=O)c1cc(-c2cccc(OC)c2)n[nH]1 | 1 | 70* | 4 | 0.3
Cc1occc1-c1nnc(SCC(=O)c2c[nH]c3ccccc23)n1C | 0.5 | 98* | 54* | 0
CCOC(=O)Nc1cccc(OCC(=O)Nc2ccccc2OCC)c1 | 1.3 | 88* | -33 | 0.1
CC1(C)Cc2cccc(OCC(=O)N3CCN(S(=O)(=O)c4ccccc4)CC3)c2O1 | 1.2 | 31 | -18 | 0.7
O=S(=O)(c1ccccc1Cl)N1CCC(O)(c2ccc3c(c2)OCO3)CC1 | 1.5 | 97* | -54 | 0
O=C(CCCNS(=O)(=O)c1cccs1)N1CCN(c2ccc(F)cc2)CC1 | 0.6 | 46 | 43 | 0.5
O=C(CSc1nc2ccccc2s1)N1c2ccccc2Sc2ccc(C(F)(F)F)cc21 | 0.6 | -3 | 36 | 1
COc1ccccc1C(=O)NCCCn1cc(Br)c(C)n1 | 0.8 | 73* | 21 | 0.3
O=C(CCCOc1ccc(Cl)cc1)N1CCOCC1 | 1 | 87* | 1 | 0.1
CN1CCN(C(=O)c2cccc(S(=O)(=O)N3CCCCC3)c2)CC1 | 1 | -3 | 2 | 1
COC(=O)c1c(C)[nH]c(C)c1-c1ccccc1Cl | 0.5 | 61* | 47 | 0.4
O=c1c2ccccc2ncn1-c1ccc2c(c1)OCCO2 | 0.9 | 19 | 12 | 0.8
CCOC(=O)N1CCN(C(=O)COc2ccc(S(=O)(=O)NC3CCCCC3)cc2C)CC1 | 0.6 | -2 | 42 | 1
Cn1c(CN2CCCCC2)nc2cc(NS(=O)(=O)c3ccc(Cl)cc3)ccc21 | 0.3 | 42 | 67* | 0.6
CC(=O)Nc1ccc(S(=O)(=O)N2CCN(c3ccc(C)c(Cl)c3)CC2)cc1 | 0.5 | 37 | 53* | 0.6
COC(=O)C1=C(C)N(C)C(C)=C(C(=O)OC)C1c1ccccn1 | 0.2 | 27 | 82* | 0.7
CCOC(=O)c1c2n(c3c(NCc4ccccc4)ncnc13)CCCC2 | 0.2 | 26 | 77* | 0.7
O=C1C2ON(c3ccccc3)C(c3cccnc3)C2C(=O)N1Cc1ccccc1 (stereo unspecified) | 0.1 | 100* | 88* | 0
COCC(=O)NC1CC2CCCC(C1)N2Cc1ccccc1 (stereo unspecified) | 1 | -9 | -2 | 1.1
O=C(c1ccco1)N1CCN(C(=O)C2CCN(S(=O)(=O)Cc3ccccc3)CC2)CC1 | 0.9 | 14 | 13 | 0.9
SMILES | CYP2C9 act | CYP2C19 inhib | CYP2C9 inhib | CYP2C19 activ
CC(=O)Nc1ccccc1NC(=O)CN(C)S(=O)(=O)c1ccc(C)cc1 | 1.2 | 80* | -16 | 0.2
O=C(CSc1nnc(CNc2ccc(F)cc2)n1Cc1ccccc1)NCc1ccco1 | 0.5 | 54* | 53* | 0.5
COc1cccc(-c2nnc3sc(-c4ccccc4)nn23)c1 | 1 | 12 | 0 | 0.9
COc1ccc(C2(C(=O)NC3CCCCC3)CCOCC2)cc1OC | 1 | 15 | 2 | 0.9
COc1ccccc1CNC(=O)c1c(-c2ccccc2)nn(-c2ccccc2)c1C | 0.7 | 48 | 28 | 0.5
O=C(c1ccco1)[C@@H]1[C@@H]2C(=O)N(c3ccc(F)cc3)C(=O)[C@@H]2C2c3ccccc3C=CN21 (stereo partly specified) | 0.9 | 5 | 15 | 0.9
O=C(NCN1CCN(c2ccccc2F)CC1)c1cccnc1 | 1 | 34 | 2 | 0.7
O=C(c1ccccc1F)N1CCN(c2ccccc2)CC1 | 0.7 | 50* | 32 | 0.5
CCOC(=O)C1CCN(C(=O)CSCc2nc(-c3ccc(OCC)cc3)oc2C)CC1 | 0.2 | 54* | 81* | 0.5
Cc1[nH]nc2c1C(c1ccc(-c3ccccc3C#N)o1)C(C#N)=C(N)O2 (stereo unspecified) | 0.1 | 68* | 93* | 0.3
C=CCSc1n[nH]c2nc3c(c(=O)n12)C1(CCCC1)Cc1ccccc1-3 | 0.8 | -12 | 22 | 1.1
COC(=O)c1ccc(C)c(NS(=O)(=O)c2ccc(OC)c(OC)c2)c1 | 0.4 | 82* | 58* | 0.2
CCOC(=O)c1c(C)[nH]c(C(=O)COC(=O)c2ccncc2)c1C | 0.1 | 16 | 92* | 0.8
CCN1CCN(C(=O)c2cc3cc4cc(OC)ccc4nc3s2)CC1 | 0.7 | 16 | 31 | 0.8
O=S(=O)(Nc1ccc(Cc2ccncc2)cc1)N1CCCC1 | 0 | 100* | 97* | 0
C=CCNC(=O)CC(C)C(CCCCC)C(=O)O (stereo unspecified) | 0.8 | 3 | 15 | 1
Cc1ccccc1N=C(NOCc1ccc(Cl)cc1Cl)c1nonc1N | 0.3 | 44 | 70* | 0.6
Cc1ccc2c(c1)N(CCC(=O)NCc1ccco1)C(=O)CO2 | 1.1 | 38 | -13 | 0.6
O=C(Nc1ncc(Cc2ccccc2)s1)C1COc2ccccc2O1 (stereo unspecified) | 1 | 5 | 1 | 0.9
COc1ccc(S(=O)(=O)N2CCN(c3ccccc3OC)CC2)cc1OC | 0.9 | 80* | 6 | 0.2
Cc1ccc(-c2nn(C)c(=O)c3ccccc23)cc1CNC(=O)/C=C/c1ccccc1 | 0.7 | 42 | 31 | 0.6
Cc1cc(C)nc(SCc2ccc3nonc3c2)n1 | 0.8 | 46 | 23 | 0.5
Cc1cccc(NC(=O)CSc2nnc(CSc3nc(C)cc(C)n3)n2Cc2ccco2)c1 | 0.6 | 34 | 38 | 0.7
CCOC(=O)NCc1ccc(S(=O)(=O)Nc2ccccc2C)cc1 | 0.8 | 69* | 25 | 0.3
Cn1nc(CC(=O)NCc2ccc(F)cc2)c2ccccc2c1=O | 1 | 6 | -3 | 0.9
SMILES | CYP2C9 act | CYP2C19 inhib | CYP2C9 inhib | CYP2C19 activ
O=C1Cn2c(nc3ccccc32)-c2ccccc2N1 | 1 | -2 | 3 | 1
CC1=C(C(=O)OC(C)C)C(c2ccc(Br)s2)NC(=O)N1C (stereo unspecified) | 0.1 | 99* | 88* | 0
O=C(c1cnccn1)N1CCN(S(=O)(=O)c2ccc3ccccc3c2)CC1 | 0.8 | 95* | 17 | 0.1
COCCNS(=O)(=O)c1ccccc1 | 1 | 12 | 2 | 0.9
COc1ccc(Cl)cc1NS(=O)(=O)c1ccc(S(=O)(=O)N2CCCC2)cc1 | 0.7 | 35 | 32 | 0.7
O=C(COc1ccc(Cl)cc1Cl)Nc1noc2ccccc12 | 1.3 | 30 | -34 | 0.7
Cc1cc(C)c2[nH]c(=S)cc(C)c2c1 | 0.9 | 8 | 6 | 0.9
